Inconclusive results are not listed. Entries that show only a call come without a potency. Active and inactive are the calls of the source. Unless noted, the call rests on the fitted dose curve; in most records, active means well fitted curve in the direction sought with a large enough effect in the repeat runs; inconclusive means weak or mixed curves; inactive means no such curve, though single readings can be large; an effect the other way counts as inactive or inconclusive.
Tests used:
[1] = target: Luciferin 4-monooxygenase (Photinus pyralis) (UniProt P08659); test: qHTS assay to identify small molecule inhibitors of firefly luciferase (AID 1224835); further: nearly all actives have a fitted effect of over 25% in size; further: potency means the concentration at half of the fitted maximal effect
Sequence of Luciferin 4-monooxygenase (Photinus pyralis) (P08659 whole entry, looked up): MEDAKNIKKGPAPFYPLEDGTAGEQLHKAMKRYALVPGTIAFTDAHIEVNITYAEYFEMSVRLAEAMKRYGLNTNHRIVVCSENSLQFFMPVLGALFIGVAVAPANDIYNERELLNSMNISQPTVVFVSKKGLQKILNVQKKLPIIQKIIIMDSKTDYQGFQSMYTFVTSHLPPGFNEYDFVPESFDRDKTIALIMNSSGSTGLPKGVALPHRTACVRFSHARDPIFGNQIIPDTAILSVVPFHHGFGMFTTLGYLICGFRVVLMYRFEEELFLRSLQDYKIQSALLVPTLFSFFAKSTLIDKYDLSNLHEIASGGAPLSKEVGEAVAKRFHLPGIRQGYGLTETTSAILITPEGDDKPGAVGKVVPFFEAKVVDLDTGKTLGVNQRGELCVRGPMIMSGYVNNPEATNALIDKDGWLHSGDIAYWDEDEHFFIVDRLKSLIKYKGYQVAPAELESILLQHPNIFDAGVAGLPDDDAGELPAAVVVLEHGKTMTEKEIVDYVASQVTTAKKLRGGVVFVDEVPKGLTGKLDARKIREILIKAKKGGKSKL
Summary of the method: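 Biochemical qHTS: compounds run as interplate titrations against purified firefly enzyme, with D-luciferin and ATP each at its KM concentration. Light output recorded by CCD imaging.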

[2] = qHTS assay to identify small molecule agonists of the constitutive androstane receptor (CAR) signaling pathway - cell viability counter screen (AID 1224836); further: series mostly up to about 92 µM; nearly all actives have a fitted effect of over 45% in size
Summary of the method: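 Cells were seeded and incubated 4 hrs. Compounds were added across 15 concentrations together with PK11195 at 0.75 uM final. Plates were incubated 23 hrs at 37 C. CellTiter-Fluor was added and fluorescence measured.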

[3] = qHTS assay to identify small molecule antagonists of the constitutive androstane receptor (CAR) signaling pathway - cell viability counter screen (AID 1224837); further: nearly all actives have a fitted effect of over 45% in size; further: potency means the concentration at half of the fitted maximal effect
Summary of the method: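 Fluorescence from CellTiter-Fluor served as the viability signal. Human hepatoma HepG2 cells stably bearing hCAR and CYP2B6-2.2kb received compound plus CITCO (50 nM final) for 23 hr.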

[4] = target: Thyrotropin receptor (Homo sapiens) (UniProt P16473); test: qHTS assay to identify small molecule agonists of the thyroid stimulating hormone receptor (TSHR) signaling pathway (AID 1224843; calls by dose curve; further: nearly all actives have a fitted effect of over 45% in size; further: potency means the concentration at half of the fitted maximal effect)
Sequence of Thyrotropin receptor (Homo sapiens) (P16473 whole entry, looked up): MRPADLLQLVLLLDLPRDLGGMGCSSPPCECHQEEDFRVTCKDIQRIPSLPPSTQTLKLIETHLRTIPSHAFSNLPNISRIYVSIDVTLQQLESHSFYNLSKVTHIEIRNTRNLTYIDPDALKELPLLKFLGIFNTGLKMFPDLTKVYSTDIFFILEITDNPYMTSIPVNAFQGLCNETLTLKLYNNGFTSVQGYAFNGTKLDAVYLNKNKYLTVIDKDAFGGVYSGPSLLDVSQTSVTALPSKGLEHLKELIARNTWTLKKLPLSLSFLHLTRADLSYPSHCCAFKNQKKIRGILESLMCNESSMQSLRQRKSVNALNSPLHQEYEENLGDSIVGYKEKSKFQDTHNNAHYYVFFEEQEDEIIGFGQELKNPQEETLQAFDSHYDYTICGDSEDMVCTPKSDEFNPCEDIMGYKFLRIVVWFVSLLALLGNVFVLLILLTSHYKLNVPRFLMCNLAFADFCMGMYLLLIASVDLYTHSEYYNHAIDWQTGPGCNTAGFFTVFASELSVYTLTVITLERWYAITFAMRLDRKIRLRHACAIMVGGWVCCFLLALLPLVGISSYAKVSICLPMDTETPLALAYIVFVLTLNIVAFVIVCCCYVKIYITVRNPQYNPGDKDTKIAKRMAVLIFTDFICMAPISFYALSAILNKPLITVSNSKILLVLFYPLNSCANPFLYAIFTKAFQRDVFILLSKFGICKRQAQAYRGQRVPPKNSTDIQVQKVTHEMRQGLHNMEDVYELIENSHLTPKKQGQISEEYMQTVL
Summary of the method: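 TSHR-HEK293 cells in agonist mode, 30 min room-temperature step, then cAMP measured by competitive HTRF (cAMP-d2 with anti-cAMP cryptate) after 1 h at room temperature. Tested at 15 concentrations in triplicate.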

[5] = target: Nuclear receptor subfamily 1 group I member 3 (Homo sapiens) (UniProt Q14994); test: qHTS assay to identify small molecule antagonists of the constitutive androstane receptor (CAR) signaling pathway (AID 1224838);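 further: HepG2 cells stably expressing hCAR with CYP2B6 luciferase reporter stimulated by CITCO; nearly all actives have a fitted effect of over 40% in size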; further: potency means the concentration at half of the fitted maximal effect
Sequence of Nuclear receptor subfamily 1 group I member 3 (Homo sapiens) (Q14994 whole entry, looked up): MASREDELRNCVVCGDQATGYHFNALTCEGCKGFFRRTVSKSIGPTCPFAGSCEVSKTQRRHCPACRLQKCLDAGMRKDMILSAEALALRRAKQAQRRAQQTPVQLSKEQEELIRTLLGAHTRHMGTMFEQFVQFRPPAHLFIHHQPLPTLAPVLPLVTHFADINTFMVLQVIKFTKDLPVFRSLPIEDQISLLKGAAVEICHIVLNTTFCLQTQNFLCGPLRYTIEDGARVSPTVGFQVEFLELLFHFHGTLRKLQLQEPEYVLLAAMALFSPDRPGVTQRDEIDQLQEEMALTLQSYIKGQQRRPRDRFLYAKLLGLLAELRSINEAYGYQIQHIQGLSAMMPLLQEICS
Summary of the method: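 Quantitative HTS in double-stable HepG2-CYP2B6-hCAR cells. After 4 h plating, cells get compound (15 concentrations) and CITCO at 50 nM final, incubate 24 h at 37 C, then ONE-Glo luminescence is read.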

[6] = target: Nuclear receptor subfamily 1 group I member 3 (Homo sapiens) (UniProt Q14994); test: qHTS assay to identify small molecule agonists of the constitutive androstane receptor (CAR) signaling pathway (AID 1224839); further: nearly all actives have a fitted effect of over 15% in size; further: potency means the concentration at half of the fitted maximal effect
Summary of the method: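 Cells were plated and incubated 4 hrs, then dosed with compounds at 15 concentrations. PK11195 was added to 0.75 uM final. After 24 hrs at 37 C, luciferase luminescence was measured.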

[7] = qHTS assay to identify small molecule antagonists of the estrogen related receptor signaling pathway with the pleiotropic PPARgamma coactivator (PGC) from Tox21 10K library - cell viability counter screen (AID 1224840; active means well fitted cell-killing curve with a large enough effect in the repeat runs, not every such curve was filed as active; further: nearly all actives have a fitted effect of over 40% in size; further: potency means the concentration at half of the fitted maximal effect)
Summary of the method: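 Compounds in DMSO, alongside positive and negative controls, were pinned onto PGC/ERR cells (2,000 per well). Exposure lasted 17.5 hours at 37 C, followed by a 30-minute CellTiter-Fluor incubation and fluorescence reading.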

[8] = qHTS assay to identify small molecule agonists of the estrogen related receptor signaling pathway with the pleiotropic PPARgamma coactivator (PGC) from Tox21 10K library (AID 1224842); further: nearly all actives have a fitted effect of over 15% in size
Summary of the method: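 PGC/ERR reporter cell line, 2,000 cells per well, incubated 6 h at 37 C before 23 nL compound in DMSO was added. After 18 h at 37 C, One-Glo luminescence read following 30 min at room temperature.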

[9] = qHTS assay to identify small molecule antagonists of the estrogen related receptor (ERR) signaling pathway from Tox21 library - cell viability counter screen (AID 1224834); further: nearly all actives have a fitted effect of over 30% in size; further: potency means the concentration at half of the fitted maximal effect
Summary of the method: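 Viability readout (CellTiter-Fluor fluorescence, 30 min at 37 C) multiplexed with the ERR assay; cells treated 17.5 h at 37 C with compounds delivered in DMSO.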

[10] = qHTS assay to identify small molecule antagonists of the estrogen related receptor signaling pathway with the pleiotropic PPARgamma coactivator (PGC) from Tox21 10K library (AID 1224841; call rule not given here; further: potency means the concentration at half of the fitted maximal effect; actives are mostly falling curves and most rising ones were filed inactive; nearly all actives have a fitted effect of over 50% in size)
Summary of the method: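 Compound exposure ran 18 hours at 37 C in PGC/ERR cells (2,000/well) that had first rested 6 hours in a 37 C/5% CO2 incubator. Luciferase activity was then detected with One-Glo after a 30-minute room-temperature step.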

| Compound | Potency [1] | Potency [2] | Potency [3] | Potency [4] | Potency [5] | Potency [6] | Potency [7] | outcome [8] | Potency [9] | Potency [10] |
| --- | --- | --- | --- | --- | --- | --- | --- | --- | --- | --- |
| c1cc[c]([Hg][c]2ccccc2)cc1 | 17.8 µM (active) | inactive | inactive | inactive | – | – | – | – | – | – |
| CC(C)(C)OC(=O)c1ncn2c1[C@@H]1CCCN1C(=O)c1c(Br)cccc1-2 | inactive | inactive | inactive | inactive | inactive | inactive | inactive | inactive | – | – |
| CC(CC(C#N)(c1ccccc1)c1ccccc1)N(C)C (stereo not drawn) | inactive | – | inactive | inactive | – | 27.2 µM (active) | inactive | – | – | – |
| CCCCCCBr | – | inactive | inactive | inactive | – | inactive | inactive | inactive | inactive | – |
| O=C(Nc1ccccc1)N(Cc1ccc(Cl)cc1)C1CCCC1 | inactive | – | 61.1 µM (active) | 48.6 µM (active) | – | – | – | inactive | 48.6 µM (active) | – |
| CCC(C)(C)c1cc(-n2nc3ccccc3n2)c(O)c(C(C)(C)CC)c1 | inactive | – | – | inactive | inactive | inactive | – | inactive | – | 49.3 µM (active) |
| CC(C)CP(=S)(S)CC(C)C | inactive | inactive | – | inactive | 3.44 µM (active) | inactive | 2.73 µM (active) | – | inactive | – |
| CC1(C(=O)Nc2ccc(O)c(Cl)c2Cl)CCCCC1 | inactive | inactive | inactive | – | – | inactive | inactive | inactive | – | – |

— PubChem BioAssay (Tox21)
